PubChem BioAssay AID1159580 (chemical genetic matrix, 2015)
Screen size: about 5,500 compounds; about 2,000 (36%) were called active. Inconclusive results (about 18%) are left out. Rule as the data show it: active = normalized growth mostly below about 0.91 (no sharp cut-off); inconclusive = no clear call, values can overlap the other calls; inactive = mostly above about 0.92. The list shows a part of the results.

Experiment: chemical genetic growth profiling, strain panel (AID 1159580);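 also: tested at 20 µM; growth read once vehicle control cultures reached saturation at 30 °C; 1 = growth at the plate median or of vehicle wells; lower values mean less growth of the strain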
Details: S. cerevisiae deletion strains, growth OD

Measured: normalized growth

Cc1csc(NC(=O)Nc2ccc(C(F)(F)F)cc2)c1Cl
inactive: locus YAR019C, strain CDC15, hits give low values 0.958 | locus YBL105C, strain PKC1, hits give low values 0.96 | locus YBR135W, strain CKS1, hits give low values 0.948 | locus YBR136W, strain MEC1, hits give low values 0.957 | locus YBR160W, strain CDC28, hits give low values 0.943 | locus YDL017W, strain CDC7, hits give low values 0.954 | locus YDL028C, strain MPS1, hits give low values 0.962 | locus YDL101C, strain DUN1, hits give low values 0.988 | locus YDL108W, strain KIN28, hits give low values 0.948 | locus YDL132W, strain cdc53, hits give low values 0.969 | locus YDL214C, strain PRR2, hits give low values 0.836 | locus YDR052C, strain DBF4, hits give low values 0.961 | locus YDR054C, strain cdc34, hits give low values 0.949 | locus YDR226W, strain ADK1, hits give low values 0.96 | locus YDR477W, strain SNF1, hits give low values 0.905 | locus YER123W, strain YCK3, hits give low values 0.802 | locus YER133W, strain GLC7, hits give low values 0.897 | locus YFL009W, strain cdc4, hits give low values 0.951 | locus YFL029C, strain CAK1, hits give low values 0.946 | locus YFR003C, strain YPI1, hits give low values 0.957 | locus YFR019W, strain FAB1, hits give low values 0.884 | locus YFR028C, strain CDC14, hits give low values 0.945 | locus YGR040W, strain KSS1, hits give low values 0.892 | locus YGR052W, strain FMP48, hits give low values 0.884 | locus YGR092W, strain DBF2, hits give low values 0.861 | locus YHR030C, strain SLT2, hits give low values 0.858 | locus YHR079C, strain IRE1, hits give low values 0.815 | locus YHR082C, strain KSP1, hits give low values 0.873 | locus YHR205W, strain SCH9, hits give low values 0.78 | locus YIL147C, strain SLN1, hits give low values 0.958 | locus YJL095W, strain BCK1, hits give low values 0.832 | locus YJL128C, strain PBS2, hits give low values 0.891 | locus YJL157C, strain FAR1, hits give low values 0.849 | locus YJR016C, strain ILV3, hits give low values 0.95 | locus YJR066W, strain TOR1 (second series), hits give low values 0.854 | locus YJR066W, strain TOR1, hits give low values 0.92 | locus YKL048C, strain ELM1, hits give low values 0.892 | locus YKL067W, strain YNK1, hits give low values 0.831 | locus YKL101W, strain HSL1, hits give low values 0.831 | locus YKL193C, strain SDS22, hits give low values 0.951 | locus YKL203C, strain TOR2, hits give low values 0.957 | locus YLR133W, strain CKI1, hits give low values 0.823 | locus YLR403W, strain SFP1, hits give low values 0.871 | locus YML070W, strain DAK1, hits give low values 0.802 | locus YMR001C, strain CDC5, hits give low values 0.954 | locus YMR205C, strain PFK2 (second series), hits give low values 0.833 | locus YMR277W, strain FCP1, hits give low values 0.966 | locus YNL006W, strain LST8, hits give low values 0.968 | locus YNL020C, strain ARK1, hits give low values 0.823 | locus YNL161W, strain CBK1, hits give low values 0.957 | locus YNL183C, strain NPR1, hits give low values 0.829 | locus YNL207W, strain RIO2, hits give low values 0.945 | locus YNL222W, strain SSU72, hits give low values 0.95 | locus YNL307C, strain MCK1 (second series), hits give low values 0.84 | locus YOL078W, strain AVO1, hits give low values 0.946 | locus YOL136C, strain PFK27, hits give low values 0.801 | locus YOR061W, strain CKA2, hits give low values 0.842 | locus YOR119C, strain RIO1, hits give low values 0.942 | locus YOR231W, strain MKK1, hits give low values 0.762 | locus YOR329C, strain SCD5, hits give low values 0.962 | locus YPL031C, strain PHO85, hits give low values 0.892 | locus YPL153C, strain RAD53, hits give low values 0.88 | locus YPL204W, strain HRR25, hits give low values 0.868 | locus YPL209C, strain IPL1, hits give low values 0.946 | locus YPR025C, strain CCL1, hits give low values 0.966 | locus YPR106W, strain ISR1, hits give low values 0.932 | locus YPR111W, strain DBF20, hits give low values 0.927 | strain NNK1, hits give low values 0.93 | strain TSCII, hits give low values 0.945
active: locus YLR113W, strain HOG1, hits give low values 0.675 | locus YPL256C, strain CLN2, hits give low values 0.724
